Measurements from PubChem BioAssay AID493084 (National Center for Advancing Translational Sciences (NCATS), 2011).
Screen size: about 360,000 compounds; about 650 (0.18%) were called active. This is one part of a sample in which actives are shown more often than they occur. Values without a mark were called inactive. Rule as the data show it: active = activation above about 30%; inactive = the rest.

Target: Thyrotropin-releasing hormone receptor (Homo sapiens) (UniProt P34981)
Test: qHTS for Small Molecule Agonists and Allosteric Enhancers of Human TRH Receptor: Primary Screen for Agonists. Also: 0% is about no effect.
Conditions: TRHR cells, calcium flux fluo-8, FDSS agonist mode; at 2 µM; stronger effect = higher value
Source text: NIH Chemical Genomics Center [NCGC] NIH Molecular Libraries Probe Centers Network [MLPCN] MLPCN Grant: MH089816-01 Assay Submitter (PI): Marvin Gershengorn This project aims to identify small drug-like molecules that activate (agonists) the thyrotropin releasing hormone (TRH) receptor (TRHR) or enhance its TRH-stimulated activity (allosteric enhancers). TRHR, a drug-accessible cell surface receptor expressed in specific brain regions, and its ligand TRH have been implicated in several central nervous system disorders, including depression and anxiety. Small molecule TRHR agonists or allosteric enhancers that are metabolically stable and able to cross the blood-brain barrier might serve as probes to elucidate the roles of brain TRH receptors in animal models, and might be valuable as lead compounds for the development of drugs to treat patients with central nervous system disorders. Upon TRHR-Gq activation in TRHR cells, intracellular calcium is released from stores in the endoplasmic reticulum. […] This primary screen measures compound-induced activation of calcium release.
For the HTS assay freshly prepared cells are plated at a density of 2000/well in 3 ul of complete DMEM medium containing 10% serum in 1536-well plates and cultured over night at 37 C in a humidified incubator with 5% CO2. The next day, 2 ul of a no wash calcium dye (ABD Bioquest) was added to the cells and plates were incubated at room temperature for 1 hour. For the assay, assay plates were loaded into the FDSS kinetic plate reader. A 10 cycle (1 second/cycle) baseline measurement is taken and then the FDSS online 1536 pintool delivers 23 nl of compound library (as well as TRH controls) to the plate. The plate is measured for kinetically at 1 cycle/sec for 180 seconds and is considered to be the agonist portion of the assay (eg, compounds which activate a positive calcium response during this portion are flagged as potential agonists). Following the 180 second read, 1 ul of either an EC20 (positive modulation assay) is delivered by an onboard pipette head. Measurements are taken kinetically for an additional 180 seconds. TRHR FDSS Screening Protocol 1. Reagent, 3 uL 2000 cells/well 1536 TC treated Black plate in media containing 10% FCS 2. Time, 18 hours, 33.5C 5% CO2 (cells grown at 37C) 3. Reagent, 2 uL ABD fluo-8 Ca dye 4. Time, 30 min-1.5hrs hours, Room temp (6 plates/batch) 5. Detector, EX 480/EM 530C, FDSS 10 cycles baseline (1sec/cycle) 6. Compound, 23 nL of stock solution from library 7. Detector, EX 480/EM 530C, FDSS […] (1sec/cycle) Agonist mode 8. Compound, 1 ul EC20 of TRH made up in HEPES HBSS, 10 nM final 9. Detector, EX 480/EM 530C, FDSS 100 cycles (1sec/cycle) Potentiator mode

Sequence of Thyrotropin-releasing hormone receptor (Homo sapiens) (P34981 whole entry, looked up): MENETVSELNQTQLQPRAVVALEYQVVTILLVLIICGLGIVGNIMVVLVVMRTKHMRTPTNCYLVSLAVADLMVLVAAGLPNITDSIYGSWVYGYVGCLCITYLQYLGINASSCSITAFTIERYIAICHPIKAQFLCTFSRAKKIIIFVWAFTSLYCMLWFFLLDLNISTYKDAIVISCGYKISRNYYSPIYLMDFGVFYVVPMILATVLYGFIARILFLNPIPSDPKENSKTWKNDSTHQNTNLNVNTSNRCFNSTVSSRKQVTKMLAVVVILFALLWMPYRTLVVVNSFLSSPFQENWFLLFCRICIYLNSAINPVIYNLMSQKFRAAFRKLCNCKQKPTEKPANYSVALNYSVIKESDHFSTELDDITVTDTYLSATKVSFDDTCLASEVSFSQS

In order of rising activation:
1. COCCn1c(CCC(=O)Nc2cc(C)ccc2C)nc2cccnc21  -1.95%
2. COc1ccccc1C(=O)Nc1c(C(=O)N(C)Cc2ccccc2)sc2nc(C)c(Cl)c(C)c12  -1.19%
3. O=[S+]([O-])(c1ccc2c(c1)OCCO2)N1CCN([S+](=O)([O-])c2c(Cl)cc(Cl)cc2Br)CC1  -1.11%
4. O=C1CC(c2nnc(Cc3ccc(Cl)cc3)o2)CN1c1ccccc1 (stereo unspecified)  -0.928%
5. COc1cc(C(=S)NCc2ccccc2)cc(Br)c1O  -0.891%
6. COc1ccc(CCNC(=O)CCCCn2c(=O)c3ccccc3n(Cc3ccccc3)c2=O)cc1OC  -0.65%
7. CC(C)CNc1ncnc2c1nnn2C  -0.593%
8. COc1ccccc1NC(=O)CSc1oc(-c2ccco2)nc1S(=O)(=O)c1ccc(Br)cc1  -0.526%
9. Cc1ccccc1Cn1nc(C)c(NC(=O)c2cc(-c3ccc(F)cc3)on2)c1C  -0.526%
10. COc1ccc(NC(=O)c2ccc3oc(=O)c(S(=O)(=O)c4ccc(F)cc4)cc3c2)c(OC)c1  -0.513%
11. COc1cccc(N2CCN(C(=O)CCCCCn3c(=O)[nH]c4ccccc4c3=O)CC2)c1  -0.437%
12. Cc1nc2ccn(Cc3cccnc3)c(=O)c2cc1C(=O)N1CCN(c2ccccc2F)CC1  -0.337%
13. O=C(CCCCCn1c(=O)[nH]c2ccccc2c1=O)NCCc1c[nH]c2ccccc12  -0.335%
14. CCC(=O)N1c2ccccc2CC1C(=O)N1CCN(c2cccc(OC)c2)CC1 (stereo unspecified)  -0.304%
15. Cc1ccc(S(=O)(=O)N2CCCc3cc(NS(=O)(=O)c4cc(C)ccc4C)ccc32)cc1  -0.123%
16. CCOc1ccc(CNC(=O)Cn2cc3c(n2)-c2c(oc(C(=O)N4CCCC4)c2C)CC3)cc1  -0.1%
17. C/C(=C/c1ccccc1)C(=O)N1CCN(c2ccccc2)CC1  -0.0779%
18. COc1ccccc1CNC(=O)NCc1noc2ccc(C)cc12  -0.0554%
19. CCc1ccc(N(CC)C(=O)CCn2cnc3onc(-c4ccc(F)cc4)c3c2=O)cc1  0.0408%
20. CC1=C(c2ccc(F)cc2)S(=O)(=O)N=C1N1CCC(C(=O)NCCc2ccccc2C)CC1  0.06%
21. O=C(O)CCC(=O)Nc1ccc(N2CCOCC2)cc1  0.0804%
22. CN(C)c1ccc(C(=O)NCC(=O)OC(C(=O)Nc2cc(C(F)(F)F)ccc2Cl)c2ccccc2)cc1 (stereo unspecified)  0.138%
23. CC1(C(=O)NCCc2c[nH]c3ccccc23)C=CC2(CCCCC2)N1C(=O)c1ccccc1 (stereo unspecified)  0.212%
24. Cc1ccc2cccc(NC(=O)C(C)Oc3ccc(C)c(C)c3)c2n1 (stereo unspecified)  0.214%
25. COc1cc(Br)cc2cc(S(=O)(=O)c3ccccc3)c(=O)oc12  0.456%
26. Cc1ccc(S(=O)(=O)N2CCc3cc(C(=O)Nc4ccc(Cl)cc4C)ccc32)cc1  0.483%
27. CCOC(=O)c1cc2c(=O)n3ccccc3nc2n(CCCOC)c1=NC(=O)C(C)Oc1ccccc1 (stereo unspecified)  0.485%
28. CCc1ccc(S(=O)(=O)n2ccnc2)cc1  0.631%
29. COc1ccccc1-n1c(-c2ccc(C)cc2)cn2c3c(=O)n(C)c(=O)n(C)c3nc12  0.636%
30. N#CN1CCC(NS(=O)(=O)c2cccc(F)c2)C1 (stereo unspecified)  0.751%
31. CCOC(=O)C1CCN(c2nc3c(S(=O)(=O)c4ccc(CC)cc4)nnn3c3ccc(Cl)cc23)CC1  0.759%
32. CCc1cccc(NC(=O)CN(c2ccc(C)c(C)c2)S(=O)(=O)c2ccsc2C(=O)OC)c1  0.768%
33. O=C(Cn1cnc2c(oc3ccccc32)c1=O)Nc1ccc(OC(F)(F)F)cc1  0.788%
34. Cc1cccc(C)c1-n1ncc(C(=O)NCCCN2CCCCC2)c1C1CCN(C(=O)OC(C)(C)C)CC1  0.838%
35. COc1ccc(Cn2c(=O)c3oc4ccccc4c3n(CC(=O)Nc3ccc(F)cc3F)c2=O)cc1  1.15%
36. CCOC(=O)c1cc(-c2ccc(OC)c(S(=O)(=O)Nc3ccc(OC)cc3OC)c2)on1  1.19%
37. N#Cc1nc(Nc2cc(F)cc(Cl)c2)nc(NC2CCCC2)n1  1.3%
38. Cc1cccc(-n2ncc(C(=O)N3CCN(c4ccc(Cl)cc4)CC3)c2C2CCN(C(=O)OC(C)(C)C)CC2)c1  3.67%
39. CCC(CC)c1nn2cc(-c3ccccc3)nc2s1  6.57%
40. Cc1noc(C)c1-c1ccc2ncnc(NCc3ccc(F)c(F)c3)c2c1  21.5%

With `Cc1cc(S(=O)(=O)c2cc3ccc(O)c(C)c3oc2=O)ccc1F` the activation was 44.2% (active).
In the case of `O=C(/C=C/c1ccc(N2CCOCC2)cc1)c1ccccc1`, the activation is reported as 42.4% (active).
With `CCCCCCc1cc2cc(-c3nnc(-c4ccccc4)o3)c(=O)oc2cc1O` the activation was 185% (active).
For `CN(C)c1ccc(/C=C2\NC(=S)N(Cc3ccccc3)C2=O)cc1`, the activation was 94.7% (active).
With `N#C/C(=C/c1ccc(N2CCCCC2)o1)C(=O)NCCc1c[nH]c2ccccc12` the activation was 43.2% (active).
For `COc1cc(/C=C2/SC(=S)N(Cc3ccccc3)C2=O)cc(OC)c1O`, the activation was 33.6% (active).
